Screening data as filed in PubChem.
Compounds with a hit are over-represented: about 6.5% of the library has one in this group of screens.
TGFb inhibitor: TGF-b pathway inhibition | HepG2 CAGA-GFP TGF-b/SMAD3 reporter, GFP fluorescence, 18 h; TGF-beta stimulated, 500 pg/mL final | Potency, µM (highest dose often 46.1 µM), hits mostly inhibitors | 1.2% of 410,000 active; also: nearly all actives have a fitted effect of over 65% in size
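HEPG2 CAGA-GFP, 1000 cells/well; 2 h settle, 37 C; cpd via pin tool; TGF-b 500 pg/mL final; 18 h, 37 C; GFP imaging ex488/em500-530; %Activity normalised to -TGF-b and +DMSO controls; CRC fit, curve class.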
IL1B secr inh: blocks inflammasome-driven IL-1 beta release | THP-1 LPS/ATP IL-1B secretion, AlphaLISA, 16 h; stronger effect = lower value | activity change, % at 57.5 µM | 4.7% of 360,000 active | AID 743279; in the data active = activity change below about -50%; inconclusive = mostly about -30% to -49%
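THP-1 cells pretreated 1 hr with compounds (up to 57.5 uM final), then stimulated with LPS (250 ng/mL final) plus ATP (1.25 mM final); secreted IL-1B measured by AlphaLISA after 16 hr, decreased signal indicating inhibition.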
HT1080NT lethal: kills 2HG-producing HT-1080-NT fibrosarcoma cells; HT-1080-NT fibrosarcoma viability, CellTiter-Glo ATP luminescence, 48 h; Potency, µM (top dose mostly 46.1 µM), actives largely listed as cytotoxic; 1.6% of 360,000 active;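 also: NT is the 2HG producing partner of a matched IDH1 knockdown line; nearly all actives have a fitted effect of over 55% in size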
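750 cells/well, RPMI + 5% FBS; 2 h settle, compound pin-transfer, 48 h at 37 degrees C. CellTiter-Glo 10 min RT, luminescence. Normalized to DMSO and media-only wells.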
HepG2 viability: HepG2 cytotoxicity, counter-screen for TGF-b inhibitors; HepG2 CAGA-GFP viability, ATP luminescence, 18 h; Potency, µM (doses to about 46.1 µM), most hits filed as cytotoxic; 0.76% of 410,000 active; AID 588856
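HepG2 CAGA-GFP cells (1000/well, DMEM with 1% FBS) received compound, then TGF-beta at 500 pg/mL final, and were incubated 18 hours at 37 degrees C. Viability was read by CellTiter-Glo luminescence. Media-only wells were set as complete cell-killing and DMSO as no toxicity.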
HT1080 IDH1KD tx: kills HT-1080 cells with IDH1 knockdown. HT-1080 IDH1 knockdown viability, ATP luminescence, 48 h. 2% of 360,000 active. Potency, µM (series often up to 46.1 µM), usual class: cytotoxic
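% activity derives from luminescence (CellTiter-Glo), normalised to DMSO and no-cell wells. HT-1080-IDH1KD cells, 750/well, had 48 h compound exposure at 37 °C.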
Giardia kill: Giardia lamblia killing; AID 540267; activity change, % at 7.66 µM, hits read low; 0.15% of 340,000 active; Giardia lamblia trophozoite viability; in the data active = activity change below about -80%; inconclusive = between about -30% and that limit;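 also: parasites exposed to compound for two days anaerobically before the ATP read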
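Luminescent ATP signal served as the viability read-out, measured 15-30 min after adding ATP detection reagent to trophozoites that had been incubated with compounds for 48 hrs at 37 deg C anaerobically at 100 cells/well.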
Each line names hits and unclear results; the compound was inactive in the other large screens. Unless noted, calls follow the shape of the dose curve; as a rule, active = well fitted curve in the direction sought with a large enough effect; inconclusive = small, poorly fitted or top-dose-only effect, or another doubt; inactive = no such curve, though single readings can be large; an effect the other way counts as inactive or inconclusive.

O=Cc1ccc(/C=C2\C=Cc3ccccc32)cc1	TGFb inhibitor 3.5µM (no result: IL1B secr inh, HT1080NT lethal, HT1080 IDH1KD tx, Giardia kill)
CC(C)c1ccc(NC(=O)Nc2nc(C(N)c3ccccc3Cl)cs2)cc1 (stereo not drawn)	TGFb inhibitor inconclusive, IL1B secr inh -77, HT1080NT lethal inconclusive, HT1080 IDH1KD tx inconclusive (no result: Giardia kill)
Cc1c(N(C(=O)CNC(=O)c2ccccc2)C2(C(=O)NC3CCCC3)CCCCC2)c(=O)n(-c2ccccc2)n1C	none
O=S1(=O)C[C@@H](N2CCCC2)[C@H](COCc2ccccc2)N1	none (no result: Giardia kill)
COc1ccc(CC(N)c2csc(NC(=O)NCc3ccccc3)n2)cc1 (stereo not drawn)	HT1080NT lethal inconclusive, HT1080 IDH1KD tx 18µM (no result: Giardia kill)
O=[N+]([O-])c1ccccc1S(=O)(=O)N1CCN(c2nc(-c3ccccc3)nc3ccccc23)CC1	none (no result: TGFb inhibitor, IL1B secr inh, HepG2 viability)
CCOc1ccccc1CN(CCc1ccc2c(c1)OCO2)Cc1cccc(OC)c1OC	TGFb inhibitor inconclusive (no result: IL1B secr inh, HT1080NT lethal, HT1080 IDH1KD tx, Giardia kill)
Cc1ccc(C2=NNC(C(O)C(O)C(O)C(O)CO)S2)cc1 (stereo not drawn)	none
Cc1nc(=O)c(-c2ccccc2)c(C)n1CC1CCCO1 (stereo not drawn)	none
CC(C)C(=O)OCc1cn(-c2ccc(Cl)c(Cl)c2)nn1	none
O=C(O)CSc1ncnc2nc[nH]c12	none
Cc1oc(-c2ccc(Cl)cc2)nc1CS(=O)CC(=O)NCCCN1CCOCC1 (stereo not drawn)	TGFb inhibitor inconclusive
O=C(Nc1nccs1)c1ccc(COc2ccccc2Br)o1	TGFb inhibitor inconclusive, HT1080NT lethal 10µM, HT1080 IDH1KD tx inconclusive
COc1ccc(NC(=O)CN(C)C(=O)c2ccc(N3CCOCC3)c([N+](=O)[O-])c2)cc1	none
N#Cc1c(-c2ccccc2)cc(-c2ccc3c(c2)OCO3)[nH]c1=O	none
CN1CCN(c2nc(-c3ccc(Cl)cc3)nc3ccccc23)CC1	IL1B secr inh -89
CN(C)c1ccc(C(C[N+](=O)[O-])c2c(N)n(C)c(=O)n(C)c2=O)c(F)c1C#N (stereo not drawn)	TGFb inhibitor inconclusive, IL1B secr inh -63, HT1080NT lethal inconclusive, HepG2 viability 11µM, HT1080 IDH1KD tx inconclusive
O=C(CSC1=NCCN1)NC(c1ccccc1)c1ccccc1	TGFb inhibitor inconclusive, IL1B secr inh -105, HT1080NT lethal inconclusive, HT1080 IDH1KD tx inconclusive
CCc1[nH]nc2c1C(c1ccc(Br)s1)C(C#N)=C(N)O2 (stereo not drawn)	TGFb inhibitor 11µM, IL1B secr inh -100, HT1080NT lethal inconclusive, HT1080 IDH1KD tx inconclusive
Cc1ccc(NS(=O)(=O)c2ccc(NC(=O)CSc3ccc(Cl)cc3)cc2)c(C)c1	HT1080NT lethal 16µM, HT1080 IDH1KD tx inconclusive
CC1(C(=O)NCc2ccco2)Cc2c(-c3cccc(C(N)=O)c3)ccnc2O1 (stereo not drawn)	IL1B secr inh -57.4, HT1080NT lethal inconclusive, HT1080 IDH1KD tx inconclusive (no result: Giardia kill)
O=C(NCCC1=CCCCC1)c1ccc(=O)oc1	HT1080 IDH1KD tx inconclusive
O=C(Nc1ccc(Br)cc1)c1ccccc1CC[N+](=O)[O-]	none
O=C(NCc1ccco1)c1ccc(COc2ccccc2Cl)cc1	IL1B secr inh -57
COC(=O)c1sc(C(F)(F)F)c(-c2ccccc2)c1S(=O)(=O)N1CCCC1	none
CCOc1ccc(S(=O)(=O)NCCC(=O)N2CCN(c3ccccc3O)CC2)cc1	none
NC1=NC(=O)/C(=C\c2ccc(-c3ccccc3[N+](=O)[O-])o2)S1	HT1080NT lethal 20µM, HT1080 IDH1KD tx inconclusive (no result: TGFb inhibitor, IL1B secr inh, HepG2 viability, Giardia kill)
CC1=CN2C(=N)/C(=C/c3ccc(Sc4ccc(Cl)cc4)o3)C(=O)N=C2S1	IL1B secr inh -69, HT1080NT lethal inconclusive, HT1080 IDH1KD tx inconclusive
COc1ccccc1NC(=O)N(C)C[C@H]1Oc2ncc(C#CCN(C)C)cc2C(=O)N([C@H](C)CO)C[C@H]1C	none (no result: Giardia kill)
O=C1NC(=O)/C(=C/c2cccc3ccccc23)S1	none
CCOC(=O)c1c(CC(C)C)csc1NC(=O)COC(=O)c1ccc(O)cc1	none
Cc1ccc(NC(=O)c2c(-c3c(F)cccc3Cl)noc2C)cc1F	none
COc1ccc(N=Nc2c(N)n[nH]c2N)cc1	IL1B secr inh -53
Cc1ccc(S(=O)(=O)Nc2ncnc3sccc23)cc1C	none
O=[N+]([O-])c1cccc(/C=N\N2CCN(Cc3ccccc3Cl)CC2)c1	IL1B secr inh -68.2
COc1ccc2c(c1)nc(N)n2Cc1ccccc1	IL1B secr inh -98
O=C(NCC1CCCCC1)c1csc([C@@H]2C[C@H](O)[C@@H](CO)O2)n1	none (no result: Giardia kill)
COc1ccc2[nH]c3c(NCc4ccco4)ncnc3c2c1	HT1080NT lethal inconclusive, HT1080 IDH1KD tx inconclusive
NS(=O)(=O)c1cccc(NC(=O)CCSc2ccccc2Cl)c1	none
Cc1ccc(-c2csc(=Nc3cccnc3)n2CCCN2CCCC2=O)cc1C	IL1B secr inh -51
Cc1nc(N2CCN(Cc3ccc4c(c3)OCO4)CC2)c2cc(-c3ccccc3)sc2n1	TGFb inhibitor inconclusive, IL1B secr inh -62
Cc1ccccc1OCC(=O)Nc1cc(Cl)ccc1Oc1ccccc1	none
C=CCN(c1ccccc1)S(=O)(=O)c1cccc(C(=O)NCC(c2ccc(OC)cc2)N2CCCCC2)c1 (stereo not drawn)	IL1B secr inh -65.8
CC(C)c1ccc(NC(=O)Nc2cnccn2)cc1	HT1080NT lethal inconclusive, HT1080 IDH1KD tx 15µM
Cc1ccc2[nH]c(-c3ccccc3)cc(=O)c2c1	TGFb inhibitor inconclusive, HT1080NT lethal 0.73µM, HT1080 IDH1KD tx 1µM, Giardia kill inconclusive
O=C1N(C2CCCC2)C[C@@H]2C[C@@H](c3cccn3-c3nccs3)N3CCC[C@@]123	IL1B secr inh -79
Nc1n[nH]c(N)c1N=Nc1ccccc1F	Giardia kill inconclusive
CCNCC(=O)N1c2ccccc2CCc2ccc(NC(=O)OCC)cc21	IL1B secr inh -69.4
Cc1cccc(OCCC(=O)Nc2ccc(C)c(S(=O)(=O)N3CCCCC3)c2)c1	TGFb inhibitor inconclusive, IL1B secr inh -72
Cc1ccc(/C(O)=C/c2nc3ccccc3oc2=O)cc1	TGFb inhibitor inconclusive, HT1080 IDH1KD tx 23.1µM (no result: IL1B secr inh)
